Shown are actives, neighbours in structure and some others; about 4.1% of the full set was active somewhere.
DAX1 inh-1: inhibits human nuclear receptor DAX1; actives 0.99% (n = 340,000); HEK293 Gal4-DAX1 luciferase reporter, luminescence; P51843; inhibition, % at 6.75 µM;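 active = inhibition above the mean over all tested compounds plus 3 SD, cut at about 4.2% in these data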;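 also: inhibition shows as a rise in luminescence from relieved DAX1 repression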
Target sequence (P51843 207-470 limits assumed): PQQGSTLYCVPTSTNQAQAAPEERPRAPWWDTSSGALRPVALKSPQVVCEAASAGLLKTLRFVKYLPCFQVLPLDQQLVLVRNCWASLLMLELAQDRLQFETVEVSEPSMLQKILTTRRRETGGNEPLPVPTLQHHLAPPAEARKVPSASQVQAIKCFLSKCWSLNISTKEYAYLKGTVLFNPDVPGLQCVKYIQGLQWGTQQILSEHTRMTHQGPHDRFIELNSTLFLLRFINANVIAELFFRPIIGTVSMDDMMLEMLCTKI
DAX1 inh-2: blocks DAX1 repression of SF-1 activated StAR promoter; HEK293T StAR-luciferase reporter, SF-1/DAX-1 repression relief; inhibition, % at 6.8 µM; actives 1.1% (n = 370,000); AID 652010;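 active = inhibition above the mean over all tested compounds plus 3 SD, cut at about 3.6% in these data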;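 also: higher inhibition means more luminescence from relief of DAX-1 repression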
ssDAF12 agonist: S. stercoralis DAF-12 activation, primary screen; AID 652126; actives 1% (n = 370,000); activation, % at 6.8 µM; HEK293 ssDAF-12/GRIP1 lit1-tk-luc reporter, luminescence; % of 3 µM dafachronic acid response;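 active = activation above the mean over all tested compounds plus 3 SD, cut at about 0.9% in these data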
hgDAF-12 ag: hgDAF-12 agonism, primary luciferase screen. HEK293 GAL4-hgDAF12 UAS-luciferase reporter, agonist luminescence; normalized to butyrate control. activation, % at 6.8 µM. actives 1.8% (n = 370,000);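 active = activation above a cutoff set at the mean of all screened compounds plus 3 SD, cut at about 10% in these data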
hcDAF-12 act: activates DAF-12 receptor from parasite H. contortus | HEK293 hcDAF-12 lit1-tk-luc reporter, luminescence; 0% DMSO, 100% Δ7-dafachronic acid | activation, % at 6.8 µM | actives 1.4% (n = 370,000);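 active = activation above the mean of all tested compounds plus 3 SD, cut at about 5.5% in these data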
Hits are given with their value; ! = a repeat was not active.

For C(#CC1=CCCCC1)CNCc1ccccc1 the results were DAX1 inh-2 inactive, ssDAF12 agonist inactive, hgDAF-12 ag inactive and hcDAF-12 act inactive.
CC1(NC(=O)NCCCCCCNC(=O)NC2(C)CCS(=O)(=O)C2)CCS(=O)(=O)C1 (stereo unspecified) was read as DAX1 inh-1 inactive, DAX1 inh-2 inactive, ssDAF12 agonist inactive, hgDAF-12 ag inactive and hcDAF-12 act inactive.
COC(=O)[C@]12C[C@H](CC(=O)N3CCCC3)C(=O)N(Cc3ccc(Cl)cc3Cl)C1=C[C@H](C(C)(C)C)O[C@@H]2C was read as DAX1 inh-2 inactive, ssDAF12 agonist inactive, hgDAF-12 ag inactive and hcDAF-12 act inactive.
Screening NC(=O)c1c(N)[nH]c(C(=O)c2ccccc2)c1-c1ccccc1C(F)(F)F returned ssDAF12 agonist inactive, hgDAF-12 ag inactive and hcDAF-12 act inactive.
For COc1cc(OC)c(NC(=S)NCc2ccc(F)cc2)cc1Cl the results were DAX1 inh-1 4.3, DAX1 inh-2 inactive, ssDAF12 agonist inactive, hgDAF-12 ag inactive and hcDAF-12 act inactive.
For COc1cc(C(=O)N/C(=C\c2cn(S(=O)(=O)N(C)C)c3ccccc23)C(=O)NCCCO)cc(OC)c1OC the results were DAX1 inh-1 inactive, DAX1 inh-2 inactive, ssDAF12 agonist inactive, hgDAF-12 ag inactive and hcDAF-12 act inactive.
c1ccc(CSc2ccc(-c3ccccn3)nn2)cc1 was read as DAX1 inh-1 inactive, DAX1 inh-2 inactive, ssDAF12 agonist inactive, hgDAF-12 ag 12.1 and hcDAF-12 act inactive.
Screening CCOC(=O)C(NC(=O)Nc1ncccn1)(Oc1ccccc1)C(F)(F)F (stereo unspecified) returned DAX1 inh-1 inactive, DAX1 inh-2 4.2, ssDAF12 agonist inactive, hgDAF-12 ag inactive and hcDAF-12 act inactive.
For Cc1ccsc1/C=N/n1c(-c2ccccc2)n[nH]c1=S the results were DAX1 inh-1 inactive, DAX1 inh-2 inactive, ssDAF12 agonist inactive, hgDAF-12 ag inactive and hcDAF-12 act inactive.
For Cc1csc(NC(=O)CSc2nnc(-c3ccccc3)o2)n1 the results were DAX1 inh-1 inactive, DAX1 inh-2 4.3, ssDAF12 agonist inactive, hgDAF-12 ag inactive and hcDAF-12 act 5.7.
CCOc1cc(N2CCOCC2)c(OCC)cc1NC(=O)c1ccc(OC)c(S(=O)(=O)N2CCOCC2)c1 was read as DAX1 inh-1 inactive, DAX1 inh-2 inactive, ssDAF12 agonist inactive, hgDAF-12 ag inactive and hcDAF-12 act inactive.
`Cc1cccc(CNC(=S)OC2CCC23CCC(c2ccccc2)CC3)c1` (stereo unspecified) gave DAX1 inh-2 inactive, ssDAF12 agonist inactive, hgDAF-12 ag inactive and hcDAF-12 act inactive.
Cc1ccc(C(=O)Nc2nc3ccc(S(C)(=O)=O)cc3s2)o1 was read as DAX1 inh-1 inactive, DAX1 inh-2 inactive, ssDAF12 agonist inactive, hgDAF-12 ag 12 and hcDAF-12 act inactive.
Screening O=C(N/N=C/c1ccc(OC(F)F)cc1)C1=COCCO1 returned DAX1 inh-1 4.9, DAX1 inh-2 4.1, ssDAF12 agonist inactive, hgDAF-12 ag 11 and hcDAF-12 act inactive.
For O=C(Nc1ccc(N2CCN(c3ccccc3)CC2)c(F)c1)C1CC1 the results were DAX1 inh-1 inactive, DAX1 inh-2 inactive, ssDAF12 agonist inactive, hgDAF-12 ag inactive and hcDAF-12 act 5.8.
For C/C(=N\OCC(=O)OCC(=O)NCc1ccccc1)c1ccc2c(c1)OCO2 the results were DAX1 inh-1 inactive, DAX1 inh-2 3.9, ssDAF12 agonist inactive, hgDAF-12 ag inactive and hcDAF-12 act inactive.
`CCc1nc2ccc(C(=O)NCc3ccc(OC)cc3)cn2c1N(C)CCC(C)C` gave DAX1 inh-2 inactive, ssDAF12 agonist inactive, hgDAF-12 ag inactive and hcDAF-12 act inactive.
For CCC1CCCCN1C(=O)CSc1nnc(-c2ccco2)o1 (stereo unspecified) the results were DAX1 inh-1 inactive, DAX1 inh-2 inactive, ssDAF12 agonist 1.0, hgDAF-12 ag inactive and hcDAF-12 act inactive.
`COc1ccc(-c2nc(CCl)cs2)cc1` gave DAX1 inh-1 inactive, DAX1 inh-2 inactive, ssDAF12 agonist inactive, hgDAF-12 ag inactive and hcDAF-12 act inactive.
`c1ccc(C[n+]2csc3ccccc32)cc1` gave DAX1 inh-1 inactive, DAX1 inh-2 inactive, ssDAF12 agonist 1.1, hgDAF-12 ag inactive and hcDAF-12 act inactive.

Compound activity: PubChem, The Scripps Research Institute Molecular Screening Center
